About 1,100 (0.41%) of roughly 270,000 compounds were called active. Entries that show only a call come without a potency. Roughly 3% stayed inconclusive and do not appear here. The call rests on the fitted dose curve. The full list was thinned out, with actives kept by preference.
Assay: qHTS Assay for Inhibitors of Influenza NS1 Protein Function; further: actives are rising curves; nearly all actives have a fitted effect of over 50% in size
Conditions: series mostly up to 46.1 µM
Excerpt: NIH Chemical Genomics Center [NCGC]
NIH Molecular Libraries Probe Centers Network [MLPCN]
Assay Submitter (PI): Daniel Engel
Influenza is a world-wide public health problem and emerging forms of the virus have the potential to cause a pandemic of equal or greater magnitude to the outbreaks recorded in 1918, 1957 or 1968. Vaccine development is proceeding and there also exist two classes of anti-influenza compounds. However these therapeutic modalities are neither fully effective nor widely enough available to fulfill global needs. In addition their potential usefulness against newly emergent strains is not known. Efforts are needed to develop novel agents against influenza virus, including broad-spectrum agents. Identification of small molecules that inhibit NS1 function either directly or by interfering with specific cellular pathways may be a key to increasing our defense against the virus.
We have miniaturized and optimized a cell based assay in which NS1 from influenza A is expressed in the budding yeast S. cerevisiae. NS1 is a multi-functional protein that counters the host innate immune response and facilitates viral versus cellular gene expression. Expression of NS1 causes a pronounced slow growth phenotype in yeast due to its intrinsic molecular activities. Small molecules that suppress the slow growth phenotype can be identified by a straightforward growth recovery assay using optical density (OD) as the measurement. The same yeast strain not expressing NS1 was used as positive control in the yeast growth recovery assay.
The yeast S. cerevisiae control and NS1 expressing cells were kindly supplied by laboratory of Dr. Daniel Engel, University of Virginia. Yeast starter cultures were stored in single use aliquots at -80C.
1. Yeast culture medium per liter: 1.2 g Yeast Nitrogen Base (w/out amino acids and Ammonium Sulphate), 5.0g Ammonium Sulphate, 0.77g -URA DO (drop-out) Supplement, adjust pH to 6.0. Adjust to 2% glucose prior to inoculating with yeast.
2. Yeast assay medium: 1.2 g Yeast Nitrogen Base (w/out amino acids and Ammonium Sulphate), 5.0g Ammonium Sulphate, 0.77g -URA DO (drop-out) Supplement, adjust pH to 6.0. Adjust to 2% D-galactose prior to inoculating with yeast.
1. Inoculate 100 mls of yeast culture medium with 1 ml of frozen yeast aliquote. Incubate overnight at 30C, 250RPM.
2. Harvest overnight culture at 4000 RPM and wash pellet with 15 mls H2O 3x.
3. Re-suspend washed pellet in 10 mls of yeast assay medium.
4. Prepare a 1:100 dilution of re-suspended culture in yeast assay medium.
5. Dispense 3.5 ul per well of reagents in step 4 in columns 2-48 in a black clear bottom 1536 well plate.
6. Dispense 3.5 ul per well of yeast assay medium in column 1 only.
7. Transfer 23 nl of compound per well.
8. Dispense 3.5 ul per well of yeast assay medium in columns 1-48.
9. Read plate using Viewlux protocol for optical density 600 (OD600) using excitation filter 600nm.
Potency means the concentration at half of the fitted maximal effect.

Compound | Potency
Cn1c(NC(=O)c2ccccc2)nc2ccccc21 | inactive
O=C(Nc1ccc(N2CCN(C(=O)c3ccccc3)CC2)c(Cl)c1)c1cccnc1 | inactive
COc1ccccc1NC(=O)C1CCN(C(=O)c2ccc(C(C)(C)C)cc2)CC1 | inactive
COc1ccc2[nH]c(C(=O)N/N=C/c3cc(OC)c(OC)c(OC)c3)cc2c1 | inactive
Cc1cc(C)nc(NC(=O)C(C)N2C(=O)c3ccccc3C2=O)n1 (centres undefined) | inactive
CNC(=O)c1sc(Nc2ccc(OCc3ccccc3)cc2)nc1C | inactive
CC(C)(C)c1ccc(CN2C(=O)c3ccccc3S2(=O)=O)cc1 | inactive
Cn1c(CC(=O)Nc2ccccc2)nnc1SCC(=O)c1ccccc1 | 11.2 µM (active)
COc1cccc(-c2nc(CS(=O)CC(=O)NCc3ccc(F)cc3)c(C)o2)c1 (centres undefined) | inactive
O=C(NCCCN1CCOCC1)c1ccc2c(c1)N(Cc1cccc(F)c1)C(=O)c1ccccc1S2 | inactive
CN(CCO)c1ccc(/C=N/Nc2nncc3ccccc23)cc1 | inactive
CCOc1cc(CO)ccc1OCC(=O)N1CCCCC1 | inactive
COC(=O)c1c(NC(=O)c2cccs2)sc2c1CCCC2 | 2.24 µM (active)
Cc1ccc(NC(=S)NCCc2ccc(Cl)cc2)c(C)c1 | inactive
O=C(COc1ccc(Cl)cc1Cl)N/N=C/c1ccccn1 | inactive
Cc1ccc(CSc2nsc(C)c2C#N)cc1 | inactive
CC1CCN(C2=NC(=O)/C(=C/c3ccc(O)cc3)S2)CC1 | inactive
CN(C)S(=O)(=O)N1CCC(Oc2cccc(C(=O)NCCCC3CCCC3)c2)CC1 | inactive
Cc1cc(C)c(SCCc2ccncc2)c(C)c1 | inactive
CCOc1ccc(Nc2nc(Cl)nc(N3CCN(c4ccc(OC)cc4)CC3)n2)cc1 | 10 µM (active)
Clc1c(OCCCn2ccnc2)ccc2ccccc12 | inactive
CCCc1[nH]nc2c1C(C1CC=CCC1)C(C#N)=C(N)O2 (centres undefined) | inactive
Cc1ccc(-n2c(SCC(=O)N3CCC(C(=O)O)CC3)nc3ccccc3c2=O)cc1C | inactive
C[C@@H](C(=O)Nc1ccc2ccccc2c1)[C@@H]1C[C@@]1(C)[C@@H](NC(=O)c1cccnc1)c1ccccc1 | 12.6 µM (active)
Cc1ccc(Cn2c(C)nc3c(c2=O)c2nc4ccccc4nc2n3Cc2ccco2)cc1 | 4.47 µM (active)
CN(c1ccc(O)cc1)c1nc(-c2cccnc2)cs1 | inactive
Cc1nnc(NC(=O)Cn2c(=O)sc3ccccc32)s1 | inactive
O=c1c2ccccc2ncn1/N=C/c1ccccc1 | inactive
O=[N+]([O-])c1ccc2c(c1)Nc1nc3ccccc3nc1N2 | inactive

From PubChem BioAssay AID2326 (National Center for Advancing Translational Sciences (NCATS), 2010)
